The subject of assay [1] is T1, GRK2.
T1 construct: gene ADRBK1
As to conditions: concentration: 1 μM, replicates: in singlicate; n = 1.

The test system of assay [2] is T2, GRK3.
T2 construct: gene ADRBK2
The conditions noted are these: concentration: 1 μM, replicates: in singlicate; n = 1.

In assay [3] the test system is GRK4. The conditions noted are these: concentration: 1 μM, replicates: in singlicate; n = 1.
The test system of assay [4] is GRK7. As to conditions: concentration: 1 μM, replicates: in singlicate; n = 1.
Assay [5] deals with GSK3A. As to conditions: concentration: 1 μM, replicates: in singlicate; n = 1.
Assay [6] deals with GSK3B. The conditions noted are these: n = 1.
Assay [7] concerns T3, HASPIN.
T3 construct: gene GSG2
The conditions noted are these: concentration: 1 μM, replicates: in singlicate; n = 1.

In assay [8] the test system is HCK. As to conditions: concentration: 1 μM, replicates: in singlicate; n = 1.
Assay [9] has as its system HIPK1. The conditions noted are these: concentration: 1 μM, replicates: in singlicate; n = 1.
The subject of assay [10] is HIPK2. As to conditions: concentration: 1 μM, replicates: in singlicate; n = 1.
Setting [11] is: concentration: 1 μM, replicates: in singlicate.

The structures appear in SMILES notation. Read-outs that look alike come from different tables or passages of the source.
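Also: KINOMEscan kinase panel screen.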

Consider `Nc1ncnc2c1ncn2-c1cccc2ccccc12` [SKF-97184], for which the “%Inh” value in [1] worked out at 0%; in [2], 0%; in assay [3] it was 14%; in assay [4], 4%; in [5] it was 8%; in assay [6] (setting [11]), 23%. Also, the “%Inh” value in assay [7] was determined as 60%; in [8], 7%; in assay [9], 34%; in [10] it was 0%.
Turning to `O=C(Nc1n[nH]c2nc(-c3ccccc3)c(Cl)cc12)C1CC1` [SB-734909], the “%Inh” value in [1] was 0%; in assay [2], 83%; in assay [3], 17%; in assay [4], 0%; in assay [5], 90.6%; in [6] (1 µM), 56%. Further, the “%Inh” value came to 0% in assay [7], 0% in assay [8], 20% in [9] and 0% in assay [10].
With `Cc1cccc(-c2nc(Nc3ccc4c(cnn4C)c3)c3ccccc3n2)n1` [GW876731], the “%Inh” value was 16% in assay [1]; 5% in [2]; 0% in assay [3]; 15% in assay [4]; 18% in assay [5]; 0% in assay [6] (setting [11]). For the same molecule, the “%Inh” value in assay [7] came out at 11%; in [8], 0%; in assay [9] it was 0%; in assay [10], 14%.
Turning to `COc1ccc(Nc2nccc(N3CCC(NS(=O)(=O)c4ccc(NC(C)=O)cc4)C3)n2)cc1` (stereo not drawn) [GSK1379729], the “%Inh” value in [1] is reported as 3%; in [2], 0%; in assay [3] it was 49%; in assay [4], 0%; in assay [5], 0%; in assay [6] (setting [11]) it was 7%. Moreover, the “%Inh” value in assay [7] was 19%; in assay [8], 7%; in assay [9], 0%; in [10], 20%.
For `COC(=O)c1c(-c2ccccc2)c2cc(Br)ccc2c(=O)n1Cc1ccc(S(C)(=O)=O)cc1`, the “%Inh” value is 14% in assay [1]; 0% in assay [2]; 0% in assay [3]; 35% in assay [4]; 0% in [5]; 19% in assay [6] (setting [11]). Also, the “%Inh” value in assay [7] was 31%; in assay [8] it was 9%; in assay [9], 33%; in assay [10] it was 18%.
Take `Nc1ncnc2c1ncn2-c1ccc(Cl)cc1` [AH2635]: the “%Inh” value was 0% in assay [1]; 41% in assay [2]; 0% in assay [3]; 0% in assay [4]; 14% in assay [5]; 0% in assay [6] (setting [11]). Moreover, the “%Inh” value in assay [7] is given as 21%; in assay [8], 0%; in assay [9], 0%; in assay [10], 0%.
With `Cc1nnc(-c2ccc3ncn(-c4ccc(S(C)=O)cc4)c3c2)o1` (stereo not drawn), the “%Inh” value in assay [1] came to 0%; in assay [2] it was 0%; in assay [3] it was 0%; in [4], 0%; in [5] it was 74%; in [6] (setting [11]) it was 36%. Besides, the “%Inh” value in [7] worked out at 0%; in assay [8], 13%; in [9], 28%; in assay [10], 10%.
For `COc1cc(Nc2ccnc3ccc(C(F)(F)F)cc23)cc(OC)c1OC` [GW577382], the “%Inh” value turned out to be 0% in [1]; 25% in assay [2]; 0% in [3]; 0% in assay [4]; 0% in assay [5]; 3% in [6] (setting [11]). Further, the “%Inh” value in assay [7] was 29%; in assay [8], 38%; in assay [9] it was 5%; in [10] it was 0%.
As for `CC(C)(C)c1ccc(C(=O)Nc2cn3cc(-c4ccccc4)ccc3n2)cc1`, the “%Inh” value in [1] amounted to 0%; in [2] it was 0%; in assay [3], 26%; in assay [4], 0%; in assay [5], 12%; in [6] (setting [11]), 30%. The “%Inh” value in assay [7] came out at 0%; in assay [8], 13%; in assay [9], 43%; in [10] it was 52%.

The values above are taken from PMC5540273 (PLoS ONE, 2017).
